LDHA inh: qHTS assay for inhibitors of human lactate dehydrogenase | L-lactate dehydrogenase A chain (Homo sapiens), P00338 | purified LDHA, NADH/diaphorase-resazurin fluorescence; hits give low values | activity change, % (values are at about 110 or 230 µM) | actives 0.15% (n = 480,000) | AID 1347041, 2019; in the data active = activity change below about -30%; inconclusive = mostly about -25% to -30%
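Human LDH5 at 2 nM final in Tris HCl pH 7.4 with 0.06 mM NADH and 0.2 mM pyruvate, reacted 5 minutes at room temperature. Remaining NADH coupled via diaphorase/resazurin; resorufin fluorescence read at 0 and 20 minutes, normalized to enzyme-free and DMSO wells.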
ALOX12 inh: Primary qHTS assay for inhibitors of human arachidonate 12S-lipoxygenase (ALOX12): Round 2; Polyunsaturated fatty acid lipoxygenase ALOX12 (Homo sapiens), P18054; purified 12hLO, xylenol orange hydroperoxide absorbance; Potency, µM (titrated, usually from 108 µM), most hits filed as inhibitors; actives 1.1% (n = 580,000)
Target sequence (P18054 whole entry, looked up): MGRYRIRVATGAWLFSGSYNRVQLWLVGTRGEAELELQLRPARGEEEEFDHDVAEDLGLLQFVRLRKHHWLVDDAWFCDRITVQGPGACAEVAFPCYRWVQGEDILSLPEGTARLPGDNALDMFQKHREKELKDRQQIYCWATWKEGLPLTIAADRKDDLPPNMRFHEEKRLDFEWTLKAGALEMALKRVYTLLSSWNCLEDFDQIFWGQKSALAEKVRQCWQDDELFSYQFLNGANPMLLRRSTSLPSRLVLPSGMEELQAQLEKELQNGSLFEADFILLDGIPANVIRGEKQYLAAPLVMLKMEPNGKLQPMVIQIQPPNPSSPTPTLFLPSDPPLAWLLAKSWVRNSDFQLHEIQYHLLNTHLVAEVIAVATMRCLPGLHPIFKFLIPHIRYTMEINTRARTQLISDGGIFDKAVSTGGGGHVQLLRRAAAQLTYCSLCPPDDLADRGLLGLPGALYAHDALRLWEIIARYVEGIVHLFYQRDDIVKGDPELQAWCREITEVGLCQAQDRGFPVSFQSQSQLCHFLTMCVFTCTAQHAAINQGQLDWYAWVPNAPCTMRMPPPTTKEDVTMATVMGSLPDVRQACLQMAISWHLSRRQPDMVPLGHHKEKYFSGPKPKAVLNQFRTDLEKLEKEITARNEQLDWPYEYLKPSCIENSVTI
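Hydroperoxide product was detected by ferrous iron/xylenol orange as the 573 to 405 nm absorbance ratio. Arachidonic acid at 40 uM (final) was turned over for 30 min at room temperature by 150 nM human 12hLO, pH 7.0 Hepes buffer, after 15 min compound preincubation.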
Nrf2 ARE act: qHTS of Nrf2 Activators. AID 624171, 2012. AREc32 ARE-luciferase reporter (MCF7-derived line), luminescence, 24 h. actives 0.31% (n = 410,000). Potency, µM (highest dose often 46.1 µM), usual class: activators; also: nearly all actives have a fitted effect of over 65% in size
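Quantitative high-throughput format: AREc32 reporter cells, 1000 per well, received compound by pin transfer and were incubated 24 hr at 37 deg C, 5% CO2, before Steady-Glo luminescence detection.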
mIDH1 inhibitor: qHTS for Inhibitors of mutant isocitrate dehydrogenase 1 (IDH1): qHTS; Isocitrate dehydrogenase [NADP] cytoplasmic (Homo sapiens), O75874; IDH1-R132H enzyme, NADPH consumption, diaphorase/resazurin fluorescence; Potency, µM (top dose mostly 76.6 µM), most hits filed as inhibitors; actives 0.093% (n = 390,000); also: nearly all actives have a fitted effect of over 65% in size
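IDH1-R132H (0.5 ug/mL) preincubated 30 min with compound, then NADPH (0.016 mM) and alpha-KG (2 mM) added; 80 min at RT, pH 7.5. Remaining NADPH coupled via diaphorase/resazurin to fluorescence (540/590 nm); concentration-response curves normalized to no-enzyme control.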
Nrf2 block: Nrf2 qHTS screen for inhibitors | A549 ARE-Fluc reporter, luciferase luminescence, 18-24 h | actives 2.1% (n = 360,000) | Potency, µM (top dose mostly 46 µM), most hits filed as inhibitors; also: nearly all actives have a fitted effect of over 60% in size
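A549 ARE_Fluc cells (5000/well, 5% FBS OPTI-MEM) pre-incubated 2 h, then treated with compounds 18-24 h at 37C/5% CO2 in concentration-response. CellTiter-Fluor viability read first; BugLite luciferase luminescence after 15 min at room temperature gives Nrf2 activity.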
A549 tox: Nrf2 qHTS screen for inhibitors: counterscreen for cytotoxicity. A549 ARE-Fluc cells, CellTiter-Fluor viability, 18-24 h. Potency, µM (series often up to 46 µM), hits mostly inhibitors. actives 0.16% (n = 390,000). AID 504648, 2011
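Cytotoxicity counterscreen: CellTiter-Fluor fluorescence was measured in A549 ARE_Fluc cells after 18-24 h of compound exposure in a concentration series. The subsequent BugLite luminescent read reports ARE-luciferase activity.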
Hits are given with their value; - = inactive; ? = inconclusive; . = no result shown; [ ] = remark or other dose. In the library only some 2.7% were active in any assay of this set; here they are far more common. Unless noted, calls follow the shape of the dose curve; as a rule, active = well fitted curve in the direction sought with a large enough effect; inconclusive = small, poorly fitted or top-dose-only effect, or another doubt; inactive = no such curve, though single readings can be large; an effect the other way counts as inactive or inconclusive.

SMILES	LDHA inh	ALOX12 inh	Nrf2 ARE act	mIDH1 inhibitor	Nrf2 block	A549 tox
Cc1cc(S(=O)(=O)Nc2ccc(O)c(Sc3nc4ccccc4s3)c2)ccc1Cl	-	?	-	?	-	-
CC/C(=N\Nc1ccc([N+](=O)[O-])cc1)c1ccccc1	-	.	-	-	20.6µM	?
CCOc1ccc2oc(=O)cc(CN3CCN(CC(=O)Nc4ccc5c(c4)OCCO5)CC3)c2c1	-	-	.	.	.	.
CC(C)n1cnc2c(Nc3cccc(Cl)c3)nc(NCCCO)nc21	-	-	-	-	?	?
COc1ccc(C2NC(=S)NC3=C2CCc2ccccc23)cc1 (stereo not drawn)	-	39.8µM	.	.	.	.
COc1ccc2c(C)c(CC(=O)Nc3cccc(Br)c3)c(=O)oc2c1OC	-	-	.	.	.	.
CC1CCN(C(=O)C(=O)Nc2sc3c(c2C(=O)O)CC(C)(C)OC3)CC1	-	-	-	-	-	-
O=C(NC(=S)NNC(=O)c1ccccc1[N+](=O)[O-])c1ccc(Br)cc1	-	3.5µM	-	-	-	-
CS(=O)(=O)N(Cc1csc(-c2cccs2)n1)C1CCN(C(=O)c2ccccc2F)CC1	-	?	.	.	.	.
Cn1c(SCC(=O)N/N=C/c2ccc([N+](=O)[O-])s2)nnc1-c1ccccc1	-	-	-	-	21µM	?
COc1ccc(S(=O)(=O)NNc2nc(C)cc(C)n2)cc1Br	-	32µM	-	-	-	-
O=C1NCc2ccccc2CC12CCCN(Cc1ccccc1OC(F)(F)F)C2 (stereo not drawn)	.	-[6.33 µM]	.	.	.	.
O=C(Nc1nnc(-c2ccco2)s1)c1ccccc1	-	-	?	-	?	-[1.84 µM]
CCC(C)NC(=O)C1CCC(CNS(=O)(=O)c2ccc3c(c2)CC(C)N3C(C)=O)CC1 (stereo not drawn)	-	-	-	-	-	-
Cc1cccc(CC(Cc2nc3ccccc3[nH]2)c2nc3ccccc3[nH]2)c1 (stereo not drawn)	-	-	-	-	26µM	?
CCCCn1c(SCC(=O)Nc2cc(C(F)(F)F)cc(C(F)(F)F)c2)nnc1C(CC)N(C)C (stereo not drawn)	-	-	-	-	13µM	?
Cc1cc(NC(=O)Nc2cc(Cl)sc2Cl)no1	-	.	3.2µM	-	-	-
CC(C(=O)NCCS(=O)(=O)c1ccc(Cl)cc1)S(=O)(=O)c1ccccc1 (stereo not drawn)	-	-	-	-	-	-
C[N+](C)(C)CCC(=O)N1C/C(=C/c2ccccc2)C(=O)/C(=C\c2ccccc2)C1	-	-	?	-	-	-
O=C1C=C(C#Cc2ccccc2)C[C@@H](c2ccc(F)cc2)C1	-	-	8.91µM	-	.	.
S=C(NC(=NCc1ccccc1)c1ccccc1)Nc1ccccc1	-	14µM	.	.	.	.
COc1ccccc1NS(=O)(=O)c1cccc(NC(=O)c2sc3ccccc3c2Cl)c1	-	-	-	-	9.2µM	-
CC(=O)Nc1ccc(-c2csc(Nc3ccccc3)n2)cc1	-	?	.	.	.	.
O=c1cc(N2CCCCC2)c(-c2ccccc2)nn1Cc1ccc(Cl)cc1	-	?	-	-	?	?
COc1cccc(CNCC(O)COc2ccc(C(=O)c3ccccc3)cc2)c1 (stereo not drawn)	-	-	-	-	-	-
SMILES	LDHA inh	ALOX12 inh	Nrf2 ARE act	mIDH1 inhibitor	Nrf2 block	A549 tox
O=C(CNCc1ccccc1Cl)Nc1cc(S(=O)(=O)N2CCOCC2)ccc1Cl	-	-	-	-	16µM	-
CC1CCN(S(=O)(=O)c2ccc3c(c2)C(=NO)c2cc(S(=O)(=O)N4CCC(C)CC4)ccc2-3)CC1	-	-	-	-	4.11µM	5.17µM
COc1ccc2nc(SCCOC(=O)Nc3ccc(Cl)cc3)nc(C)c2c1	-	-	-	-	23µM	?
O=C(O)CCc1ccc(-c2ccc(Br)cc2)o1	-	44.7µM	?	-	-	.
S=C(NCc1ccc(Cl)cc1Cl)NC1CCCCC1	-	39.8µM	-	-	-	-
COCCN(Cc1ccccc1)C(=O)c1cc(-c2ccc(OC)c(OC)c2)nc2ccccc12	-	-	-	-	18µM	?
N#Cc1c(N2CCN(C(=O)c3ccco3)CC2)nc(-c2ccccc2)c2c1CCCC2	-	?	-	-	18µM	?
O=C(NCc1cccnc1)C1CCN(C(=O)c2ccc(Cl)cc2Cl)CC1	-	-	-	-	-	-
Cc1ccc(C2NC(=S)NC3=C2CCc2ccccc23)cc1 (stereo not drawn)	-	?	.	.	.	.
COc1ccc(OCC(=O)Nc2ccc(C(=O)Nc3ccccc3C(=O)O)cc2)cc1	-	?	-	-	-	-
Cc1sc2ncnc(N3CCC(C(=O)NNC(=O)c4ccccc4Cl)CC3)c2c1C	-	-	-	-	16µM	-
O=C(NCCn1cccc1-c1nc(-c2ccc3c(c2)OCO3)no1)c1ccc(Cl)cc1	.	13µM	.	.	.	.
C=CCOc1ccc(CNCC2CC2)cc1	-	-	.	.	.	.
Cc1ccc(F)cc1NC(=O)Cc1c[nH]c2ccccc12	-	-	.	.	.	.
Cc1ccc2nc3n(c2c1)[C@@H](CNCc1ccc2c(c1)OCO2)COC3	.	-	.	.	.	.
N#Cc1c(NC(=O)CSc2nc(N)cc(=O)[nH]2)sc2c1CCCC2	-	-	-	-	14.6µM	-
Cc1ccc(C(=O)NCCn2cccc2-c2nc(-c3ccc4c(c3)OCO4)no2)cc1	.	-	.	.	.	.
Cc1c(Cl)cccc1NC(=O)Cn1cc(C#N)c2ccccc21	-	?	.	.	.	.
O=C(NS(=O)(=O)c1ccccc1[N+](=O)[O-])c1ccccc1	-	11µM	-	-	-	-
COc1ccc(COc2ccsc2C(=O)Nc2ccc(Cl)cc2)cc1	-	-	8.9µM	-	?	?
CCC(=O)N1CCc2cc(S(=O)(=O)CCC(=O)N3CCN(c4ccc(C(C)=O)cc4)CC3)ccc21	-	-	-	-	-	-
CC(C)Cn1c(C23CC4CC(CC(C4)C2)C3)n[nH]c1=S	-	28µM	-	-	-	-
O=C(Nc1ccccc1)c1c2c(nc3ccccc13)CCC2	-	35µM	.	.	.	.
COc1cc(/C=C2\SC(=S)N(NC(=O)c3ccncc3)C2=O)ccc1O	-	?	-	-	?	20.6µM
O=C(NCCNc1ncccn1)NCCC(c1ccccc1)c1ccccc1	-	?	.	.	.	.
Cc1cccc(-n2c(=O)c3c(cc(C)n3C)n(CC(=O)Nc3c(C)cccc3C)c2=O)c1	.	71µM	.	.	.	.
O=C(NCC#Cc1ccccc1)c1cccc2cccnc12	-	-	.	.	.	.
CC(c1ccccc1)N(CCC(c1ccccc1)C1CCOC(C)(C)C1)C(=O)c1ccco1 (stereo not drawn)	-	-	-	?	-	-
N#C/C(=C\C=C\c1ccco1)C(=O)NC1CCCCCC1	-	13µM	.	.	.	.

Bioassay records deposited in PubChem by National Center for Advancing Translational Sciences (NCATS).
